Several values for one entry are separate records, joined by “and”; a condition that tells them apart may be missing. Identical values can stand only once. In all, about 66,000 compounds went through this assay and about 720 (1.1%) were called active. This is one part of a sample in which actives are shown more often than they occur. Rule as the data show it: active = normalised signal below about 0.5; inactive = the rest, inconclusive results apart.

For 41 compounds, normalised signal (fraction of DMSO) and z-score results are on record in PubChem BioAssay AID1224903 (Bradner/Qi Labs at DFCI, 2016).

Chromobox protein homolog 7 (Homo sapiens), sequence (O95931 whole entry, looked up): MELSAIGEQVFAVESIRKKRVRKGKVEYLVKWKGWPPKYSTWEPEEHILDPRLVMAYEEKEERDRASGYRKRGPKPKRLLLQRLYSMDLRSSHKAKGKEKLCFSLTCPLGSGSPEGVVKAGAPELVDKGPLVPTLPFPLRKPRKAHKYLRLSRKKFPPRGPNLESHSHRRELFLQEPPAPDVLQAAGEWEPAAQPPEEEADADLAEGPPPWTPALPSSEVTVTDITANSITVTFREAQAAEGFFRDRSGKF

This experiment has as its target Chromobox protein homolog 7 (Homo sapiens) (UniProt O95931). The experiment can be described thus: CBX7 chromodomain binding inhibitors, primary screen, biochemical, AlphaScreen (AID 1224903). The following applies: AlphaScreen His6-CBX7 / biotin-H3K27me3 peptide binding, stronger effect = lower value; z-score: measured here: z-score of CBX7 signal. For orientation: In Alpha technology, singlet oxygen from a donor bead excites a nearby acceptor bead.
On to `O=C(NC1CCCC1)c1nn2c(C(F)(F)F)cc(-c3ccc(F)cc3)nc2c1Cl`, for which the normalised signal (fraction of DMSO) is 1.08 (inactive) and the z-score came out at 0.569.

Take `COc1ccc(N2CC(C(=O)Nc3ccc(C(C)C)cc3)CC2=O)cc1` (configuration not stated): the normalised signal (fraction of DMSO) was 1.06 (inactive) and the z-score was 0.0758.

As to `Cc1ccc(OCC(=O)Nc2cccc(-c3nc4ncccc4o3)c2)cc1`, the normalised signal (fraction of DMSO) was 1.02 (inactive) and the z-score is 0.227.

For the compound `COc1ccccc1NC(=O)Cn1ccc2ccccc2c1=O`, the normalised signal (fraction of DMSO) is 0.981 (inactive) and the z-score is -0.168.

As for `Cc1ccc(Cn2nnc3c(=O)n(Cc4c(F)cccc4Cl)cnc32)cc1`, the normalised signal (fraction of DMSO) was 0.864 (inactive) and the z-score worked out at -2.23.

Consider `Cc1ccc(NC(=O)CCc2nnc3ccc(NCc4ccccc4Cl)nn23)cc1`, for which the normalised signal (fraction of DMSO) is 0.916 (inactive) and the z-score was -2.3.

As for `CCCCN(CC)CCCNC(=O)C1CCN(C(=O)c2cc3sccc3n2C)CC1`, the normalised signal (fraction of DMSO) is 0.959 (inactive) and the z-score stood at -0.744.

Take `COc1ccc(CCNC(=O)CSc2nc3ccccc3nc2Cc2ccc(F)cc2)cc1OC`: the normalised signal (fraction of DMSO) was 0.48 (active) and the z-score was -8.99.

As for `CN(C)S(=O)(=O)c1ccc(C(=O)Nc2nnc(C3CC3)o2)cc1`, the normalised signal (fraction of DMSO) was 0.379 (active) and the z-score is -14.

With `Cc1ccn2c(NC3CCCCC3)c(-c3cccs3)nc2c1`, the normalised signal (fraction of DMSO) is 0.819 (inactive) and the z-score was -1.46.

Turning to `CCOc1ccc(C(=O)Nc2c3c(nn2-c2cccc(C)c2C)CSC3)cc1`, the normalised signal (fraction of DMSO) was 1.01 (inactive) and the z-score was found to be 0.119.

For `O=C1C2C3C=CC(C4CC34)C2C(=O)N1Cc1cccnc1` (configuration not stated), the normalised signal (fraction of DMSO) is 0.934 (inactive) and the z-score was found to be -1.18.

With `CCCCc1ccc(NC(=O)CSc2nccn2-c2cccc(C)c2C)cc1`, the normalised signal (fraction of DMSO) was 0.742 (inactive) and the z-score was -0.258.

For `CC(=O)Nc1ccccc1-c1nc2ccccc2n(C)c1=O`, the normalised signal (fraction of DMSO) was 1.23 (inactive) and the z-score was 3.65.

Regarding `Cc1cc(N2CCCCC2)nc2ccc(NC(=O)CCC(=O)N3CCN(c4ccc(F)cc4)CC3)cc12`, the normalised signal (fraction of DMSO) is 1.05 (inactive) and the z-score is 0.868.

Turning to `Cc1[nH]c2ccc(OC(F)(F)F)cc2c1CCNS(=O)(=O)c1ccc(C(C)C)cc1`, the normalised signal (fraction of DMSO) was 0.913 (inactive) and the z-score came out at -1.89.

Take `Cc1ccc(C(=O)CN2C3=NCCN3c3ccccc32)cc1`: the normalised signal (fraction of DMSO) was 0.994 (inactive) and the z-score is -0.186.

Turning to `CC(C)NC(=O)c1ccc2nc(-c3ccccc3)c(-c3ccccc3)nc2c1`, the normalised signal (fraction of DMSO) was 1.07 (inactive) and the z-score is 0.662.

Turning to `COc1ccccc1NC(=O)c1c(NCc2ccncc2)sc2c1CCCC2`, the normalised signal (fraction of DMSO) is 0.583 (inactive) and the z-score was -5.84.

With `COc1ccc(-c2cc(C(=O)NCCCn3ccnc3)no2)cc1`, the normalised signal (fraction of DMSO) is 0.983 (inactive) and the z-score is -0.364.

With `CCc1ccc(C(=O)CC2(O)C(=O)N(CCc3ccccc3)c3ccc(Br)cc32)cc1` (configuration not stated), the normalised signal (fraction of DMSO) was 0.626 (inactive) and the z-score was -10.8.

In the case of `Cc1ccc2[nH]c(C)c(CCNS(=O)(=O)c3ccc(C)c(C)c3C)c2c1`, the normalised signal (fraction of DMSO) was 0.951 (inactive) and the z-score is -0.467.

For the compound `CCC(C)NC(=O)c1sc2ncn(CC(=O)Nc3ccccc3OC)c(=O)c2c1C` (configuration not stated), the normalised signal (fraction of DMSO) is 1.07 (inactive) and the z-score was 0.734.

As for `COc1ccccc1Nc1nc(-c2ccc(Br)cc2)cs1`, the normalised signal (fraction of DMSO) was 0.904 (inactive) and 0.953 (inactive); the z-score was -2.04 and -0.747.

On to `CC1CCC(NC(=O)C2c3ccccc3C(=O)N2Cc2ccc3c(c2)OCO3)CC1` (configuration not stated), for which the normalised signal (fraction of DMSO) is 1.04 (inactive) and the z-score was 0.918.

In the case of `CCc1ccc(-n2cnc3cc(C(=O)NC4CCCC4)ccc32)cc1`, the normalised signal (fraction of DMSO) was 0.805 (inactive) and the z-score was determined as -3.38.

Regarding `Cc1cccc(N2CCN(C(=O)C3CCC(Cn4c(=O)[nH]c5ccsc5c4=O)CC3)CC2C)c1` (configuration not stated), the normalised signal (fraction of DMSO) was 1.11 (inactive) and the z-score came out at 0.523.

For `CCOc1ccc(-n2ccnc2SCC(=O)Nc2ccc(C)cc2C)cc1`, the normalised signal (fraction of DMSO) is 0.963 (inactive) and the z-score is -0.292.

With `Cc1cccc(CCNC(=O)CCCNS(=O)(=O)c2ccc3c(c2)CCC(=O)N3)c1`, the normalised signal (fraction of DMSO) is 1.06 (inactive) and the z-score was found to be 2.11.

As to `Cc1cc(C)cc(NS(=O)(=O)c2cnc[nH]2)c1`, the normalised signal (fraction of DMSO) is 1.01 (inactive) and the z-score was 0.0588.

As for `Cc1ccc(OCc2nc(C#N)c(N3CCCC3)o2)cc1`, the normalised signal (fraction of DMSO) is 0.417 (active) and the z-score was -10.6.

As to `COc1ccccc1NC(=O)c1c(NCc2cccs2)sc2c1CCCC2`, the normalised signal (fraction of DMSO) is 0.467 (active) and the z-score is -7.46.

Take `Cc1cc(C)nc(N=C(N)N2CCC(Cc3ccccc3)CC2)n1`: the normalised signal (fraction of DMSO) was 0.97 (inactive) and the z-score is -0.61.

On to `Cc1ccc(NC(=O)Cn2cnc3sc(C(=O)Nc4ccc(F)cc4)c(C)c3c2=O)cc1Cl`, for which the normalised signal (fraction of DMSO) is 1.09 (inactive) and the z-score came to 2.71.

For the compound `Cc1ccc2oc(-c3cc(NC(=O)c4cccc(F)c4)ccc3Cl)nc2c1`, the normalised signal (fraction of DMSO) is 0.889 (inactive) and the z-score is -0.255.

Consider `CCOC(=O)c1cnc2c(C)cc(C)cc2c1Nc1ccc(N2CCOCC2)cc1`, for which the normalised signal (fraction of DMSO) was 0.35 (active) and the z-score is -16.2.

`COc1ccc(-n2ccnc2SCC(=O)Nc2ccc(C)cc2)cc1`: the normalised signal (fraction of DMSO) is 0.62 (inactive) and the z-score was -0.504.

Take `COc1ccc(CNc2ccc3c(c2)ncn3C(C)(C)C)c(OC)c1`: the normalised signal (fraction of DMSO) is 0.589 (inactive) and the z-score was -11.8.

Consider `CC(=O)N1CCc2cc(S(=O)(=O)N(CCO)Cc3ccccc3)ccc21`, for which the normalised signal (fraction of DMSO) is 1.17 (inactive) and the z-score was 1.75.

As for `COc1ccc(Cl)cc1C1CC(=O)Nc2cc3c(cc21)OCO3` (configuration not stated), the normalised signal (fraction of DMSO) was 1.03 (inactive) and the z-score was 0.351.

As for `CCCNC(=O)c1ccc2c(c1)N(Cc1ccccc1)C(=O)c1ccccc1S2(=O)=O`, the normalised signal (fraction of DMSO) is 1.14 (inactive) and the z-score was 2.25.
